The whole screen tested about 53,000 sequences, of which about 3,700 (7%) were called active.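 The calls were made as follows: active = gene knockdowns whose robust z-score for IL-1 alpha signal is at least 2 or at most -2, so actives lie on both sides; inactive = the rest.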 The full list was thinned out, with actives kept by preference.
assay: Components of the Cytosolic LPS Sensing Pathway: Gene Identification via Genome-wide siRNA Screen; settings: RAW264.7 macrophages, IL-1a HTRF, actives lie on both sides, screened at 100 nM (by protocol), cells primed 5 h with Pam3CSK4 first;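 also: robust z of the log signal after scaling to non-targeting control siRNA wells of the plate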
In short: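 RAW264.7; siRNA 100 nM final, RNAiMAX, 48h 37 degrees C; Pam3CSK4 5 h; LipidA + TransIT-TKO 24 h; IL-1a HTRF; CellTiter-Glo viability; robust z vs negative-control median.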

Sequence | z-score
GGAACAGCUAAAGUUGGGATT against Kcnj9 | 0.5 (inactive)
GGAUGCUGAUUUAAAGACUTT against Rai14 | 1.69 (inactive)
GAAAGUUUACGGGAAAUCUTT against Klf13 | 2.04 (active)
GGACCCAUCGAAACCUCUATT against Pirb | -0.0759 (inactive)
GGAGAAGAAAAAGCGGUACTT against Plxnb2 | 2.71 (active)
CGACAUAGCUUCUGUACUGTT against Spaca9 | -1.42 (inactive)
GGAUACCAAGCAUCGGAAGTT against Tfap2e | -0.0352 (inactive)
GGACUGUUUUAGAUUACUUTT against Klra4 | 0.968 (inactive)
GCAUCUAACUACUUGGGCCTT against Hhip | 1.18 (inactive)
CGAAAAUCUUCUGGCUCACTT against Llgl2 | -0.922 (inactive)
CCAUCCCAUAUGUUCCGGUTT against Ptms | 0.94 (inactive)
GGAAGGACCAAAGCUUUCUTT against Olfr1123 | 0.982 (inactive)
GCGGUAAGAACGUGGAACUTT against Tent5b | 0.536 (inactive)
GGGCAGUUUUACAAAUGUUTT against Fbxw8 | 0.985 (inactive)
GGAGGAGCUUAGCCCUUUUTT against Bad | 2.28 (active)
GGGAUUUGAGCAUCUUUCCTT against Lrrc40 | 0.571 (inactive)
GGAGAAAGCCAAAUUUAACTT against Slc17a6 | 0.103 (inactive)
GCUUGGACCAUAAAUACUGTT against Senp5 | 0.051 (inactive)
GGUUCAGACCAUCUUGGAATT against Bag3 | -0.936 (inactive)
GCAAAUGUUGCCCAUCGUGTT against Ppp2r1b | 0.44 (inactive)
GGUUACUAUGGAGACCUGGTT against Mia | 0.429 (inactive)
GGAGAAAUAAGUGCAGGUGTT against Rhox2a | -0.622 (inactive)
CUAAAUGCCUCCUACCUUUTT against Krtap4-16 | 1.89 (inactive)

Sequence | z-score
GGUUUUCUACAGGAGAGACTT against 9430015G10Rik | 1.33 (inactive)
CGUCUAGGAAGGAAACAGGTT against Stk32a | -1.54 (inactive)
GCCCAAGGUAACAACAAGCTT against Rtn4r | 1.28 (inactive)
GGUGUACGAGAUCCAGGACTT against Eif3l | -0.699 (inactive)
GGUAUUGAAAUGGAAAAGGTT against D6Wsu163e | -1.2 (inactive)
GGCUCAUAUUUCCAUCAGATT against Tchhl1 | -1.13 (inactive)
GGAGCCUGUCUUUUAUUGATT against Olfr938 | 0.0765 (inactive)
CGAGAAGGGUCAUAUGAGCTT against Rbp4 | -1.84 (inactive)
GCACUUUGUAUGUCUAUCUTT against Tnfaip1 | 2.28 (active)
GCGGGAGAGCUAUGAAACATT against Mrps21 | -0.0502 (inactive)
GGAACCCUUUUCAAAAGAGTT against Bclaf3 | 0.112 (inactive)
GGGCCUCUUCCUUAAGCAUTT against Snx8 | -0.382 (inactive)
GGACAUCAAGUUCUUGCCATT against Hspa5 | -0.478 (inactive)
GGGAAUAUUUGGAUAACUUTT against Pak7 | 4.24 (active)
GGAUAACCUAAUGUAGAUATT against Nphs2 | -0.0675 (inactive)
GCGAGGUGUCUCUAUCAACTT against Mrpl11 | 3.37 (active)
GCCAGUAACCAGAAAAUUGTT against Sycp3 | -2.01 (active)
GGAGGAAGCUGAACUCUGGTT against Ehmt2 | -0.655 (inactive)
CCAGGAUCAAAGAACUUAUTT against Olfr1424 | -3.39 (active)
GCCGACUUUAAUGACUGCUTT against Cmtm4 | 1.71 (inactive)
GGUAGAUGGCAUCUACUAUTT against Josd2 | 0.663 (inactive)
GGAACAGUAUAUAAGUUCATT against Hcfc2 | -0.593 (inactive)
GACAGAGGAAUUUGUCUCCTT against Olfr1120 | 2.1 (active)

Sequence | z-score
GCUCAUUAACGAGAAAGUGTT against Atxn7l2 | -0.991 (inactive)
GGUCACACCCACCAUUACGTT against Serpina11 | -0.765 (inactive)
GCUAAGUUCCAAGGCGACCTT against Serpinh1 | 2.77 (active)
GGAGAACUGUAAAUAAACUTT against Duoxa2 | -2.1 (active)
GGUGACACAGUACAAGAAGTT against Rpl36a | 0.318 (inactive)
GGAUAACAGAUGGUUAAUATT against Pramel48 | 0.202 (inactive)
GGCCUUAGAACAAGGAAUATT against Cdk7 | -0.769 (inactive)
GGAUUUGUAGUUCAUCUCATT against Olfr77 | 0.0834 (inactive)
CCUACUGGAAAAGAUAAUUTT against Stfa1 | 1.82 (inactive)
CCAGUCAUUGUGCUUGUUATT against Sox12 | 0.929 (inactive)
CGAAGUGAGAAUUGAAUUUTT against Zp2 | 1.51 (inactive)
CCUGCUCUCCUCAUUAUGUTT against Rnls | -0.115 (inactive)
GGAUCCUGGAUAAUCUGGGTT against Plscr1 | -1.35 (inactive)
GCAGAGGGUUUUCCAAGCGTT against Ddx4 | -0.631 (inactive)
GGCUACUGUAAGAUUUCUATT against Mgat4f | 1.98 (inactive)
CCUAAGAACCCUGAUCCUATT against A030005L19Rik | 1.08 (inactive)
CGGCUUAUGAGUUAAAGACTT against Rad51b | -1.03 (inactive)
GCUCUAAAACUGUGUACUCTT against 4930579K19Rik | -0.167 (inactive)
GCACUCGAAUUUCUUUACUTT against Slc23a2 | 2.22 (active)
GGCAAAUGUACUAAAAUGATT against Gpr34 | 0.764 (inactive)
CCUAUGUGCGUUCCAAGCATT against Eif5b | -0.432 (inactive)
GCUAAGACUCUUGAAUCAGTT against Zfp280d | 3.72 (active)
CCCUGUAUAUUGCAUUUCCTT against Pcdhb21 | 0.198 (inactive)

— PubChem BioAssay AID1508600 (Functional Genomics Laboratory (NCATS/FGL), 2020)
